The source of these data is PubChem BioAssay AID686979 (National Center for Advancing Translational Sciences (NCATS), 2013).

Hit rate of the full screen: of about 420,000 compounds, about 50,000 (12%) were called active. Not shown: some 26% with an inconclusive outcome. Many of the other results were omitted from the sample, so actives are more common in it than they were. A number with no mark means an inactive call. Calls come from the whole dose curve; as a rule, active = well fitted inhibition curve with a large enough effect; inconclusive = small, poorly fitted or top-dose-only effect; inactive = flat fitted curve, though single readings scatter.
% is set by controls: 0 for no effect and ±100 for the full control effect; potency is the fitted concentration of half-maximal effect.

The experiment in a line: qHTS for Inhibitors of human tyrosyl-DNA phosphodiesterase 1 (TDP1): qHTS in cells in presence of CPT. Note: nearly all actives have a fitted effect of over 55% in size. The following applies: chicken DT40 Tdp1-/-;hTDP1 cells + 20 nM CPT, ATP luminescence, 48 h; series mostly up to 46.2 µM; activity change, negative = growth inhibition: at the top concentration. The gist of the method:
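Cell growth measured by CellTiter-Glo luminescence after a minimum 48 h, 37 C compound exposure with 20 nM CPT in Tdp1-knockout DT40 cells stably expressing hTDP1, seeded 400/well; qHTS titration format.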
(In general: In qHTS, concentration-response curves come from the screen itself.)
For `CN1C[C@@H](CO)O[C@@H](n2cnc3c(N4CCN(CCO)CC4)ncnc32)C1`, the “activity change, negative = growth inhibition” value is -0.685%. `N#C/C(=C(/O)COc1cccc2ccccc12)c1nc2ccccc2[nH]1`: the “activity change, negative = growth inhibition” value is -5.59%. Take `Cc1c(NC(=O)CSc2nnc(-c3cccnc3)n2N)c(=O)n(-c2ccccc2)n1C`: the “activity change, negative = growth inhibition” value is 4.52%. For the compound `CC(C)(C)c1ccc(C(=O)NCCC(=O)NCc2ccco2)cc1`, the “activity change, negative = growth inhibition” value is -27.3%.

On to `Cc1ccc2c(Cl)c(C(=O)NCCCn3ccnc3)sc2c1`, for which the “activity change, negative = growth inhibition” value was -24%. Same read-out and setting: in the case of `O=C(COC(=O)CNC(=O)c1ccco1)Nc1ccc(F)cc1` it was 4.84%. As for `COc1cccc(C(=O)NC2(C(F)(F)F)C(=O)Nc3c2c(=O)[nH]c(=O)n3-c2ccc(C)cc2)c1` (configuration not stated), the Potency was 25.9 µM (active). Regarding `CCOc1ccc(N2CC(C(=O)N/N=C/c3sccc3C)CC2=O)cc1` (configuration not stated), the “activity change, negative = growth inhibition” value is 9.79%. As to `CCNC(=O)N1CCCC(C(=O)c2ccc(-c3ccccc3)cc2)C1` (configuration not stated), the Potency is 20.6 µM (active). Consider `CS(=O)(=O)N1CCC(C(=O)N2CCN(c3ccccc3)CC2)CC1`, for which the “activity change, negative = growth inhibition” value is -15.5%. Regarding `Nc1nc(NCC(=O)O)nc(N2CCCCCC2)c1[N+](=O)[O-]`, the “activity change, negative = growth inhibition” value was 5.37%. As to `CC1(C)C2CCC13CS(=O)(=O)NC3C2` (configuration not stated), the “activity change, negative = growth inhibition” value was -17.6%. As to `COc1cc(C(=O)NCc2nnc(SCC(=O)c3ccc(Cl)cc3)o2)cc(OC)c1OC`, the “activity change, negative = growth inhibition” value was -18.9%.

With `C[C@@H]1CN([C@@H](C)CO)C(=O)c2cc(NC(=O)C3CC3)ccc2O[C@H]1CN(C)C`, the “activity change, negative = growth inhibition” value is -17.6%. `Cc1ccc2nc(CNC(=O)c3ccccc3)[nH]c2c1`: the “activity change, negative = growth inhibition” value was 9.98%.

Take `Cc1ccc(NC(=O)c2cccnc2C(=O)Nc2ccc(C)cc2)cc1`: the “activity change, negative = growth inhibition” value was -2.57%. Take `Cc1cccc(NC(=O)NC2(C)CCS(=O)(=O)C2)c1` (configuration not stated): the “activity change, negative = growth inhibition” value was 25.1%.

As for `COCc1cc(=O)oc2cc(NS(=O)(=O)c3ccc(C)cc3)ccc12`, the “activity change, negative = growth inhibition” value was -6.27%. Take `CCN([C@H](CO)C(C)C)S(=O)(=O)c1ccccc1Br`: the “activity change, negative = growth inhibition” value was -1.97%.

For `CCOc1cnc(-c2c(-c3ccccc3Cl)noc2C)o1`, the “activity change, negative = growth inhibition” value was 8.07%. As to `CC(=O)c1cc(-c2ccccc2)[nH]c1N1CCCC1`, the Potency was 16.4 µM (active). Same read-out and setting: in the case of `CCC(CC)C(=O)N1CC(=O)Nc2ccc(Br)cc2C1c1ccccc1` (configuration not stated) it was 23.1 µM (active). Take `COc1cccc(CNC(=O)Cn2c(=O)c3cccn3c3ccc(F)cc32)c1OC`: the “activity change, negative = growth inhibition” value is -10.8%. On the same count and under the same terms, then `Cn1cnc(S(=O)(=O)N2C[C@@H](O)COC[C@@H]3O[C@H](CC(=O)NC4CCC4)CC[C@H]32)c1`, with 1.21%. `CN1CCC[C@@H]1CCO[C@](C)(c1ccccc1)c1ccc(Cl)cc1`: the Potency was 21.1 µM (active). With `C/C(=N\NC(=O)COc1c(C)cccc1C)c1cccs1`, the “activity change, negative = growth inhibition” value was -4.87%.

For `O=C(NCCCn1ccnc1)/C(=C\c1ccccc1F)NC(=O)c1ccccc1`, the “activity change, negative = growth inhibition” value is -2.69%. In the case of `O=C1/C(=C\c2ccccc2Cl)SC(=S)N1CCC(=O)N1CCCc2ccccc21`, the Potency was 6.51 µM (active). Regarding `CC(=NNC(=S)N1CCCCCC1)c1ccccn1`, the Potency was 0.0092 µM (active). `COc1ccc(S(=O)(=O)NCCCc2ccccc2)cc1`: the “activity change, negative = growth inhibition” value was -18.6%.

For the compound `CC(=O)Nc1ccc(NC(=O)CSCc2cnn(-c3ccccc3)c2-n2cccc2)cc1`, the “activity change, negative = growth inhibition” value was -0.201%.

In the case of `Cc1ccc2c(c1)N(CC(=O)NCC1CCCO1)C(=O)CO2` (configuration not stated), the “activity change, negative = growth inhibition” value was 2.88%.

Turning to `CC12CCC(=O)N1C(C(=O)Nc1ccc(F)c(F)c1F)CS2` (configuration not stated), the “activity change, negative = growth inhibition” value was -3.07%.

Turning to `FC(F)(F)c1ccnc(Oc2ccc(C3=NCCS3)cc2)c1`, the “activity change, negative = growth inhibition” value was -0.223%. Consider `COc1ccc(CNC(=O)C2CCN(S(=O)(=O)c3ccc(SC)cc3)CC2)cc1`, for which the “activity change, negative = growth inhibition” value was -19.3%. Turning to `COc1cccc(-n2cc3c(c2-c2ccccc2)c(=O)n(C)c(=O)n3C)c1`, the Potency was 23.1 µM (active). Regarding `CC(NC(=O)c1ccccc1C(=O)O)c1ccc(-n2ccnc2)cc1` (configuration not stated), the “activity change, negative = growth inhibition” value is 7.73%. With `CCOC(=O)c1c(N)n(-c2cccc(C)c2C)c2nc3ccccc3nc12`, the “activity change, negative = growth inhibition” value is 3.51%. `CC(=O)NC(CC(=O)Nc1cccc(S(=O)(=O)N2CCCC2)c1)c1ccccc1` (configuration not stated): the “activity change, negative = growth inhibition” value is -0.692%. As to `N#Cc1ccc(C(=O)OCC(=O)NC(=O)NC2CCCCC2)cc1`, the “activity change, negative = growth inhibition” value was -7.73%. Consider `COc1cccc(-c2cnc(C(O)c3ccccc3OC)[nH]2)c1` (configuration not stated), for which the “activity change, negative = growth inhibition” value was -15.6%. On the same count and under the same terms, in the case of `COC1=CC(=O)OC(c2ccc(OC)cc2)C1` (configuration not stated) it was 10.2%; in that of `CCOC(=O)C1(O)CC(C)=NN1C(=O)c1cccc(Br)c1` (configuration not stated), 18.5%.

Regarding `CN1CCN(C(=O)N2c3ccccc3CCc3ccccc32)CC1`, the “activity change, negative = growth inhibition” value is 18.3%.

Take `CCc1ccc(-c2nn(-c3ccccc3)cc2CSC(=N)N)cc1`: the Potency was 16.4 µM (active).

`Cc1cc(S(=O)(=O)Nc2ccc(C(=O)NCC(c3ccco3)N3CCCC3)cc2)ccc1F` (configuration not stated): the “activity change, negative = growth inhibition” value is -19.1%. In the case of `COc1ccc(CC(N)C(=O)NC2C(O)[C@H](n3cnc4c(N(C)C)ncnc43)O[C@@H]2CO)cc1` (some centres not stated), the Potency is 17.6 µM (active). On to `COc1ccc(NC(=O)CCCNC(=O)Cn2cnc3sc4c(c3c2=O)CCCC4)cc1OC`, for which the “activity change, negative = growth inhibition” value was 3.14%. As to `COc1ccc(CNC(=O)COC(=O)c2sccc2C)cc1OC`, the “activity change, negative = growth inhibition” value was -16.2%.

Regarding `COc1cc(CN2CCC(n3nccc3NC(=O)CCCc3ccccc3)CC2)ccc1O`, the “activity change, negative = growth inhibition” value is -29.8%. Same read-out and setting: then `CCc1ccc(N2CC(C(=O)Nc3ccc(S(=O)(=O)Nc4nccs4)cc3)CC2=O)cc1` (configuration not stated), with -16%.

Consider `O=C(COC(=O)c1ccc([N+](=O)[O-])cc1Cl)NC(=O)c1ccccc1`, for which the “activity change, negative = growth inhibition” value is 1.48%.
